# HEK cytotox – kills HEK 293 cells; HEK 293 viability, ATP luminescence (CellTiter-Glo), 48-72 h; Potency, µM (top dose mostly 115 µM), for the others: top-dose activity change, negative = cytotoxicity, hits mostly inhibitors; hit rate 6.6% among 94,000; also: nearly all actives have a fitted effect of over 60% in size
#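 250 HEK 293 cells/well; compound by pintool; incubated 48 or 72 hr at 37 degree Celsius; CellTiter-Glo added, 10 min RT, luminescence imaged.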
# NIH3T3 tox – NIH 3T3 cell cytotoxicity; NIH 3T3 viability, CellTiter-Glo ATP luminescence, 48-72 h; Potency, µM (series often up to 96.7 µM), for inactives: at the highest dose activity change, negative = cytotoxicity, most hits filed as inhibitors; hit rate 4.3% among 94,000; AID 1345082; also: nearly all actives have a fitted effect of over 55% in size
#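 Mouse fibroblast NIH 3T3 cells, 400 per well, received compound via pintool and were incubated for 48 or 72 hr prior to CellTiter-Glo ATP luminescence measurement.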
# Luciferase inh – Photinus pyralis luciferase inhibition; AID 1347043; purified P. pyralis luciferase, luminescence, biochemical; hit rate 2.5% among 76,000; Potency, µM (titrated, usually from 115 µM), usual class: inhibitors; P08659; also: nearly all actives have a fitted effect of over 65% in size
# Target sequence (P08659 whole entry, looked up): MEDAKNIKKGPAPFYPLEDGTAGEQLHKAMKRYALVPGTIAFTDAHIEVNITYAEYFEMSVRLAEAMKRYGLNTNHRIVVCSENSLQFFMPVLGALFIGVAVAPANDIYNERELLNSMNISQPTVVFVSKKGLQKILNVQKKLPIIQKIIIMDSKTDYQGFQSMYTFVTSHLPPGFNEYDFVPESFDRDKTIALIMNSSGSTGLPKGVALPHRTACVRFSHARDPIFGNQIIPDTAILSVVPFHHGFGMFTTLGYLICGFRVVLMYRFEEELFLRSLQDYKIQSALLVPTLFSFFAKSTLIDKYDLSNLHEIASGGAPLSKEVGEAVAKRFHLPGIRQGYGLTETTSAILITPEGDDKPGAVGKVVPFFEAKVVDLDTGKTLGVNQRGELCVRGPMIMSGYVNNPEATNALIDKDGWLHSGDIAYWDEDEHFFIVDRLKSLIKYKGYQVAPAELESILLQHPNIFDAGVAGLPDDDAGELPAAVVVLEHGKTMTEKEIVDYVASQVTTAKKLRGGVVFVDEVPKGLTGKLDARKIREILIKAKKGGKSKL
#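 Inhibitors were tested against purified firefly luciferase in a biochemical, low-substrate format (both substrates at 10uM) and luminescence measured with a CCD imager.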
# NPR1 antag – blocks ANP-stimulated signaling of human Npr1 receptor | HEK293 hNpr1 GloSensor cGMP, ANP-stimulated luminescence | Potency, µM (titrated, usually from 46.3 µM), for the others: top-dose activity change, negative = inhibition, hits mostly inhibitors | hit rate 1.6% among 76,000; calls by dose curve; also: nearly all actives have a fitted effect of over 60% in size
#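 Compound pre-incubated 30 min at room temperature on GloSensor-loaded HEK293 cells stably carrying hNpr1 and the pGS-40F cGMP biosensor. Stimulation uses hNppA at 0.1 nM final; luminescence is taken at baseline and 20 min post-agonist.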
# The depositor's hits bear a star; i = inactive; ? = inconclusive; · = no result shown; [ ] = remark or other dose. Hits are enriched below; roughly 11% of the tested compounds scored in any of these assays. Unless noted, calls follow the shape of the dose curve; as a rule, active = well fitted curve in the direction sought with a large enough effect; inconclusive = small, poorly fitted or top-dose-only effect, or another doubt; inactive = no such curve, though single readings can be large; an effect the other way counts as inactive or inconclusive. % is scaled to controls: 0 for no effect and ±100 for the full control effect; potency is read from the fitted curve at half-maximal effect.
SMILES,HEK cytotox,NIH3T3 tox,Luciferase inh,NPR1 antag
Cc1cc(N2CCN(Cc3nc(-c4cccc(Cl)c4)no3)CC2)cc(C)n1,40µM*,22µM*,i,-12%
CN(C)C(=O)Cc1c[nH]c2ncc(-c3cccnc3)cc12,-29%[230 µM],25µM*,i,-1%[70.6 µM]
COc1ccc(C(=O)Nc2ccc3c(N4CCCCC4)ncnc3c2)cc1,40µM*,?,25µM*,1%
C=CCN1C[C@@H]2C[C@@H](C(=O)NC)N(C(=O)c3cccc4c3OC(F)(F)O4)c3cccc(c32)C1=O,?,-14%[46.1 µM],·,·
O=C1CCCCN1Cc1nc(C2CCOC2)no1 (stereo unspecified),2%,4%,i,4%
Cc1ncoc1C(=O)NCc1cc(Cl)cc2c(C)c(-c3ccccc3)[nH]c12,?,?,?,2.8µM*
COc1ccc(-c2noc([C@@H]3C[C@@H](O)CN3C3CCCCC3)n2)cc1,?,?,71µM*,5%[70.6 µM]
O=C(NCCn1ccn2nc(-c3ccc(F)cc3)cc2c1=O)c1ccc2[nH]ccc2c1,-22%,-19%,11µM*,0%
CC(C)c1ccc(CN2CC(CN[S+](=O)([O-])c3ccccc3)C3(C2)CN(c2ccccc2)C3)cc1 (stereo unspecified),?,40µM*,i,-4%
COc1ccccc1C(=O)N1CCC(N2CCCOC2=O)CC1,4%,2%,·,·
CC1(C)[C@H](Cc2cc(CN3CCCCC3)on2)C[C@@H]1NCc1ccccn1,?,112µM*,i,-4%[70.6 µM]
CC(C)C[C@@H]1N[C@H](C(=O)NCc2ccccn2)Cc2c[nH]c3cccc1c23,28µM*,?,i,-18%[70.6 µM]
O=C(NC1CCN(Cc2ccc(-c3ccsc3)cc2)C1)C1CCCC1 (stereo unspecified),i,-5%[138 µM],·,·
Cc1nn2c(c1-c1ccccc1OCc1ccccc1)N(C(=O)c1ccn(C)n1)CCC2,-18%[172 µM],?,i,0%[70.6 µM]
CC(C)c1ccc(CN2CCCC3(CCN(C(=O)c4ccnn4C)C3)C2)cc1 (stereo unspecified),40µM*,-27%,i,-15%
Cc1cc(OC2CN(Cc3cccc4ccccc34)C2)ccc1F,100µM*,?,i,-20%[70.6 µM]
Cc1nn(-c2ccccc2)c2c1C(C1CC1)N(C1CN([S+](=O)([O-])c3cccs3)C1)C2=O (stereo unspecified),-2%,i,·,·
COc1cccc(-c2nc3c([nH]2)CN(c2cc(C4CC4)ncn2)CC3)c1,35µM*,?,25µM*,?
Fc1ccc(Nc2cnc3ccc(N4CCOCC4)nn23)cc1F,?,?,i,0%[70.6 µM]
O=C1CC2(CCN(Cc3cccc(O)c3)CC2)CN1Cc1ccc(F)c(F)c1,-6%,-1%,i,3%
CCc1cccc(NC(=O)c2nnn3cc(C)[nH]c(=O)c23)c1,5%,1%,i,6%
Cc1ccc(C(=O)N2CCC(CCC(=O)N3CCN(c4ccccn4)CC3)CC2)cc1,?,-28%,20µM*,?
Cc1[nH]cnc1CN1CCCC(C(=O)Nc2ccc(-c3cccc(F)c3)cc2)C1 (stereo unspecified),25µM*,?,i,6%
CSc1ccc(-c2cccc(C(=O)NCC(=O)NCc3ccccc3F)c2)cc1,?,-27%,·,·
O=C(c1cccc(-c2ccccn2)c1)N1CCN(C(=O)C2CCCC2)CC1,-20%,-31%,·,·
SMILES,HEK cytotox,NIH3T3 tox,Luciferase inh,NPR1 antag
O=C(NCc1ccccc1)O[C@H]1COCCN(c2nc3ccccc3s2)C1,?,?,i,5%[70.6 µM]
CSc1ccc(-c2cccc(C(=O)NCC(=O)NCc3cccnc3)c2)cc1,22µM*,?,·,·
CS(=O)(=O)N[C@H]1CCN2C(=O)c3cc(-c4cccc(C(F)(F)F)c4)ccc3NC(=O)[C@@H]2C1,5%,-4%,i,0%
CNC(=O)c1cccc(-c2cnc(Nc3ccc(N4CCOCC4)cc3)c3c2CCO3)c1,79µM*,?,0.63µM*,-7%[70.6 µM]
CC(=O)Nc1ccc(CN2C(=O)OC3(CCN(Cc4ccc(C#N)cc4)CC3)C2(C)c2ccccc2)cc1 (stereo unspecified),?,-28%,i,-14%
COc1ccc(-c2ccc3ncc(Nc4cnccn4)n3n2)cc1OC,?,25µM*,i,4%[70.6 µM]
O=C(c1ccccc1Cl)N1CCN(c2nccc(Nc3ccccc3Cl)n2)CC1,45µM*,?,·,·
COCC(=O)Nc1ccc(-c2noc([C@@H]3CCCN3C)n2)cn1,i,1%[174 µM],?,-1%[70.6 µM]
O=C(NCc1ccccc1)C1=NO[C@@H]2CN(Cc3ccc(O)c(Cl)c3)C[C@H]12,71µM*,?,i,-13%[70.6 µM]
COc1ccnc(-c2nnc3ccc(N4CCc5ccccc5CC4)nn23)c1,56µM*,50µM*,i,5%[70.6 µM]
CC(C)N1CCN(C2CCOC3(CCN(C(=O)C4CC4)CC3)C2)CC1 (stereo unspecified),3%,5%,i,0%
COc1ccc(N2CCN(c3cc(C4CC(N)C4)nc(N)n3)CC2(C)C)cc1 (stereo unspecified),22µM*,22µM*,i,-24%
COc1ccc(-c2ccc(C(=O)N[C@@H]3COCC[C@H]3OC)o2)cc1,-20%,-29%,35µM*,-2%
Cc1ccc(C(=O)N2CCC3(CCCN(Cc4cccc(F)c4F)C3)C2)s1 (stereo unspecified),?,?,i,-13%
CCC(=O)N1CCN(c2nc3c(s2)CC(C(=O)N2CCCCC2)CC3)CC1 (stereo unspecified),-22%,-18%,i,-4%
COCCC(=O)NC[C@@H]1C=C(C)[C@H](CC(=O)N(C)Cc2cccnc2)C[C@H]1C(C)C,-15%[172 µM],0%[174 µM],56µM*,-4%[70.6 µM]
COc1ccc(N2CCN(C(=O)C3(CCO)CC34CCOCC4)CC2)cc1 (stereo unspecified),0%,-24%,·,·
CNC(=O)c1cc(C2CC2)nc2c1c(C1CCCN1C(=O)c1cccc(Cl)c1)nn2C (stereo unspecified),i,-2%,·,·
O=C(NCCCn1ccnc1)c1ccc2nc(-c3ccc(F)cc3)cn2c1,5%,-13%,?,-2%
COC(=O)c1ccc2nc(C[C@@H]3C[C@@H](C(C)C)[C@H](CNC(=O)CCC(=O)O)C=C3C)[nH]c2c1,-13%,-9%,i,-2%
O=C(NCCc1noc(-c2ccncc2)n1)c1c2c(nc3ccccc13)CCCC2,?,?,?,-2%
